# From PubChem BioAssay (Tox21)
# Values joined by “and” are separate entries in the source; they are usually repeats but may differ in a detail not shown here. Equal entries are not always repeated. Inconclusive results are not listed. A call without a number means that no potency is given here. Some compounds were tested as several samples or in several runs, with calls that do not always agree. Active and inactive are the calls of the source. Unless noted, calls come from the whole dose curve; as a rule, active = well fitted curve in the direction sought with a large enough effect in the repeat runs; inconclusive = weak or mixed curves; inactive = no such curve, though single readings can be large; an effect the other way counts as inactive or inconclusive.
# Tests used:
# [1] = qHTS assay to identify small molecule antagonists of the androgen receptor (AR) signaling pathway using the MDA cell line in the presence of 0.5 nM R1881 - cell viability counter screen (AID 1259242); note: nearly all actives have a fitted effect of over 45% in size; note: potency is the fitted concentration of half-maximal effect
# Summary of the method: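 MDA-kb2 cells (human breast carcinoma, stably carrying MMTV-luciferase reporter) were exposed to compounds with 0.5 nM R1881 (final) for 16 hr at 37C, 0% CO2; viability then read as live-cell protease fluorescence (CellTiter-Fluor, 30 min) in the same wells.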
# [2] = target: Estrogen receptor (Homo sapiens) (UniProt P03372); assay: qHTS assay to identify small molecule antagonists of the estrogen receptor alpha (ER-alpha) signaling pathway using the BG1 cell line in the presence of 0.1 nM 17-beta-estradiol (AID 1259244); note: nearly all actives have a fitted effect of over 50% in size
# Summary of the method: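 VM7Luc4E2 cells (endogenous full-length ER-alpha, stable 4xERE-luciferase) were grown 5 days in phenol red-free medium with charcoal-stripped FBS, then exposed 22 h at 37C to compounds plus 0.1 nM (final) 17beta-estradiol; ONE-Glo luminescence read-out.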
# [3] = qHTS assay to identify small molecule phospholipidosis (PLD) inducers (AID 1259344; active = well fitted curve in the direction sought with a large enough effect; an effect the other way counts as inactive or inconclusive)
# Summary of the method: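 Fluorescent phospholipid staining (LipidTOX Red) measured by automated microscopy in fixed HepG2 cells after 24 h treatment; nuclei counterstained with Hoechst 33342; amiodarone as reference inducer.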
# [4] = qHTS assay to identify small molecule HDAC inhibitors - cell viability counter screen (AID 1259365); note: series mostly up to about 92 µM; nearly all actives have a fitted effect of over 50% in size
# Summary of the method: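 Wild-type HCT-116 cells were seeded at 1,500 per well, incubated overnight at 37 C, then exposed to compounds in DMSO for 2hr. Viability was read by CellTiter-Glo luminescence after 30min at room temperature.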
# [5] = qHTS assay to identify small molecule agonists of the sonic hedgehog signaling (Shh) pathway - cell viability counter screen (AID 1259366); note: nearly all actives have a fitted effect of over 50% in size; note: potency is the fitted concentration of half-maximal effect
# Summary of the method: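 NIH/3T3-derived 3T3 Gli1-Luc cells (stable Gli1-responsive firefly luciferase reporter) were seeded, rested 4 hr at 37 C/5% CO2, then exposed to compounds in DMSO for 24 hr; viability was read by CellTiter-Fluor fluorescence in the same wells.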
# [6] = qHTS assay to identify small molecule agonists of the sonic hedgehog signaling (Shh) pathway (AID 1259368; calls by dose curve; note: series mostly up to about 92 µM; nearly all actives have a fitted effect of over 15% in size)
# Summary of the method: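 NIH/3T3-derived 3T3Gli1-Luc cells carrying a stably integrated Gli1 response element–firefly luciferase reporter were plated, left 4 hr at 37 C, then given compounds in DMSO for 24 hr. Luminescence was read 30 min after adding luciferase reagent.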
# [7] = qHTS assay to identify small molecule antagonists of the sonic hedgehog signaling (Shh) pathway (AID 1259369; calls by dose curve; note: nearly all actives have a fitted effect of over 45% in size; note: potency is the fitted concentration of half-maximal effect)
# Summary of the method: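 NIH/3T3-derived 3T3Gli1-Luc cells with stably integrated Gli1-Luc reporter were preincubated 4hr at 37 C, then given compounds in DMSO plus Shh conditioned medium and incubated 24hr. Firefly luciferase luminescence read after 30min reagent at room temperature.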
# [8] = target: Estrogen receptor beta (Homo sapiens) (UniProt Q92731); assay: qHTS assay to identify small molecule agonists of the estrogen receptor beta (ER-beta) signaling pathway (AID 1259377; active = well fitted activation curve with a large enough effect in the signal ratio in the repeat runs, not every such curve was filed as active; the % refers to the signal ratio)
# Summary of the method: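 ER-beta-UAS-bla HEK293T (GripTite) cells carrying a UAS-driven beta-lactamase reporter, in medium with 2% charcoal-stripped FBS, were exposed to compounds for 16 hr at 37C; LiveBLAzer B/G FRET substrate was then added and fluorescence read after 2 hours at room temperature.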
# [9] = target: Estrogen receptor beta (Homo sapiens) (UniProt Q92731); assay: qHTS assay to identify small molecule antagonists of the estrogen receptor beta (ER-beta) signaling pathway (AID 1259378; active = well fitted inhibition curve with a large enough effect in the signal ratio in the repeat runs, not every such curve was filed as active; the % refers to the signal ratio)
# Summary of the method: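 Antagonist mode: compounds added to beta-lactamase reporter HEK293T ER-beta-UAS cells stimulated with E2 (1nM final), 16 hr at 37C. LiveBLAzer B/G FRET substrate, 2 hours room temperature, fluorescence read-out.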
# [10] = qHTS assay to identify small molecule agonists of the androgen receptor (AR) signaling pathway in the presence of an antagonist - cell viability counter screen (AID 1259379); note: nearly all actives have a fitted effect of over 25% in size; note: potency is the fitted concentration of half-maximal effect; for activity change, negative = cytotoxicity: series mostly up to about 92 µM
# Summary of the method: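 MDA-kb2 human breast carcinoma cells (stable MMTV-luciferase, AR/GR responsive) were seeded 3,000 cells/well, pre-incubated 5 hr at 37C without CO2, then given 3.0uM nilutamide and compounds at 15 concentrations for 16 hr. Viability was read by CellTiter-Fluor fluorescence.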
# [11] = qHTS assay to identify small molecule agonists of the estrogen receptor beta (ER-beta) signaling pathway - cell viability counter screen (AID 1259380); note: nearly all actives have a fitted effect of over 30% in size; note: potency is the fitted concentration of half-maximal effect
# Summary of the method: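 ER-beta-UAS-bla HEK293T cells in medium with 2% charcoal-stripped FBS were preincubated 6 hr at 37C, dosed with compound in DMSO for 16 hr, then after the bla read, CellTiter-Glo was added for 30 min at room temperature; luminescence recorded.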
# [12] = qHTS assay to identify small molecule antagonists of the estrogen receptor beta (ER-beta) signaling pathway - cell viability counter screen (AID 1259382); note: series mostly up to about 92 µM; nearly all actives have a fitted effect of over 55% in size
# Summary of the method: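 ER-beta-UAS-bla HEK293T cells (2,000/well, 2% charcoal-stripped FBS) were pre-incubated 6 hr at 37C, then given compound plus 1nM final 17-beta-estradiol for 16 hr. Viability was read in the same wells by CellTiter-Glo luminescence after 30 min at room temperature.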
# [13] = target: Estrogen receptor (Homo sapiens) (UniProt P03372); assay: qHTS assay to identify small molecule agonists of the estrogen receptor alpha (ER-alpha) signaling pathway in the presence of an antagonist (AID 1259383; calls by dose curve; note: top concentration of the series differs between compounds; nearly all actives have a fitted effect of over 15% in size)
# Summary of the method: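 VM7Luc4E2 cells (endogenous full-length ER-alpha, 4×ERE-luciferase) were precultured 5 days in phenol red-free medium with 10% charcoal-stripped FBS, given 10.0nM ICI-182,780 (final), then treated with compounds at 15 concentrations for 22hr at 37C; luminescence read with ONE-Glo.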
# [14] = qHTS assay to identify small molecule agonists or antagonists of the thyroid stimulating hormone receptor (TSHR) signaling pathway - wild type cell line counter screen (AID 1259384; calls by dose curve)
# Summary of the method: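 Counter screen in untransfected Hek293: compounds (15-point titration, triplicate) plus phosphodiesterase inhibitor Ro20-1724 added after 18 h plating; 30 min RT. Intracellular cAMP via competitive d2/cryptate immunoassay, 1 h incubation.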
# [15] = target: Thyrotropin receptor (Homo sapiens) (UniProt P16473); assay: qHTS assay to identify small molecule antagonists of the thyroid stimulating hormone receptor (TSHR) signaling pathway (AID 1259385; calls by dose curve; note: nearly all actives have a fitted effect of over 20% in size)
# Summary of the method: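 Antagonist mode: compound-treated TSHR-expressing HEK293 cells were stimulated with 1.5 ng/mL TSH (final) in presence of Ro20-1724 for 30 min at RT. HTRF cAMP detection after 1 h; each compound tested at 15 concentrations, triplicate.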
# [16] = qHTS assay to identify small molecule agonists of the estrogen receptor alpha (ER-alpha) signaling pathway in the presence of an antagonist - cell viability counter screen (AID 1259386); note: nearly all actives have a fitted effect of over 30% in size; note: potency is the fitted concentration of half-maximal effect; for activity change, negative = cytotoxicity: series mostly up to about 92 µM
# Summary of the method: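 VM7Luc4E2 cells (endogenous full-length ER-alpha, 4×ERE-luciferase) were held 5 days in phenol red-free medium with 10% charcoal-stripped FBS, plated, then given 10.0nM ICI-182,780 and compounds at 15 concentrations for 22hr at 37C; viability read by CellTiter-Fluor fluorescence.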
# [17] = qHTS assay to identify small molecule antagonists of the sonic hedgehog signaling (Shh) pathway - cell viability counter screen (AID 1259367); note: nearly all actives have a fitted effect of over 55% in size; note: potency is the fitted concentration of half-maximal effect
# Summary of the method: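 Using CellTiter-Fluor, viability of Gli1-Luc reporter 3T3 cells is read by fluorescence in the wells used for the Shh luciferase assay. Treatment lasts 23 hr with conditioned medium, then reagent 1 hr at 37C.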
# [18] = qHTS assay to identify small molecule HDAC inhibitors (AID 1259364); note: top concentration of the series differs between compounds; nearly all actives have a fitted effect of over 45% in size
# Summary of the method: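 Wild-type HCT-116 cells were plated overnight, exposed to compounds for 2 h at 37 °C, then given HDAC-Glo class I/II luminogenic reagent for 30 min at room temperature before luminescence was read.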
# [19] = target: Androgen receptor (Homo sapiens) (UniProt P10275); assay: qHTS assay to identify small molecule antagonists of the androgen receptor (AR) signaling pathway using the MDA cell line in the presence of 0.5 nM R1881 (AID 1259243); note: nearly all actives have a fitted effect of over 50% in size
# Summary of the method: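 MDA-kb2 human breast carcinoma cells carrying an MMTV-luciferase reporter (AR- and GR-responsive) were plated, rested 5 hr at 37C, dosed with compounds, then stimulated with 0.5 nM R1881 (final) for 16 hr; luminescence was read after ONE-Glo.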
# [20] = target: Androgen receptor (Homo sapiens) (UniProt P10275); assay: qHTS assay to identify small molecule agonists of the androgen receptor (AR) signaling pathway in the presence of an antagonist (AID 1259381; calls by dose curve; note: nearly all actives have a fitted effect of over 15% in size)
# Summary of the method: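 MDA-kb2 human breast carcinoma cells carrying an MMTV-luciferase reporter (AR- and GR-responsive) were treated with compounds at 15 concentrations plus 3.0uM final nilutamide for 16hr at 37C without CO2; luminescence was read after ONE-Glo addition.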
# Estrogen receptor beta (Homo sapiens), sequence (Q92731 whole entry, looked up): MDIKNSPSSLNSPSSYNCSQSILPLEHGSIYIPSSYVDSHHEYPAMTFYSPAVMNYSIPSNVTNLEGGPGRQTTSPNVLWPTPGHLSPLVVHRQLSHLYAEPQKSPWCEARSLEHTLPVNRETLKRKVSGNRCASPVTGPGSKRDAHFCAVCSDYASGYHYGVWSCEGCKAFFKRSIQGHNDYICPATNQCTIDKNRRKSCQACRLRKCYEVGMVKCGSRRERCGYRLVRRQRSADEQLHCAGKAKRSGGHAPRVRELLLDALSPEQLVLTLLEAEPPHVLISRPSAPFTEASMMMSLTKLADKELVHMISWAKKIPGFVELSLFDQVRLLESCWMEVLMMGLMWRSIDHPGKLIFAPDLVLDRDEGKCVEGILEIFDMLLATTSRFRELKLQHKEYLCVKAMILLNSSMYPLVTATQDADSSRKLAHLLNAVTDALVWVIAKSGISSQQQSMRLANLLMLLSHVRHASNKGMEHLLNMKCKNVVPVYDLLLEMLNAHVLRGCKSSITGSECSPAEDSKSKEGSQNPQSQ
# Thyrotropin receptor (Homo sapiens), sequence (P16473 whole entry, looked up): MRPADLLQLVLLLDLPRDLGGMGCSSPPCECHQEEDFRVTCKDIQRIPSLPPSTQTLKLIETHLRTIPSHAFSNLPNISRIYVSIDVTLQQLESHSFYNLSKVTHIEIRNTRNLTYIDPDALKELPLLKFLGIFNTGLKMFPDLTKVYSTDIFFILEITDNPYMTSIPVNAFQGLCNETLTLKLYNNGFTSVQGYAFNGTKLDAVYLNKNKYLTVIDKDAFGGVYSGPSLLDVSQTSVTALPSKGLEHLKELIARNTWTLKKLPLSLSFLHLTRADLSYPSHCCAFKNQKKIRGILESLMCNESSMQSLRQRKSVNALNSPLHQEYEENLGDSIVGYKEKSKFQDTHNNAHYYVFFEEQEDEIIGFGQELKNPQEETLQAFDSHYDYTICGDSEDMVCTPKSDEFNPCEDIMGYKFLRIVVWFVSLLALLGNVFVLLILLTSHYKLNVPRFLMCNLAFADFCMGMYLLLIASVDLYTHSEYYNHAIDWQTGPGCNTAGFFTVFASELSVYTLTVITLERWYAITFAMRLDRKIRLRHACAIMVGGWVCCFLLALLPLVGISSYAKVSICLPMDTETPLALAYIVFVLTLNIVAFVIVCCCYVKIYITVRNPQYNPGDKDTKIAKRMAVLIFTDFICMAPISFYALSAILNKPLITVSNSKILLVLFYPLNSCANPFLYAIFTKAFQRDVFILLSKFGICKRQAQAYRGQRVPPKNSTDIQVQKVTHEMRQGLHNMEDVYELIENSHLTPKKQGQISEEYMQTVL
# Androgen receptor (Homo sapiens), sequence (P10275 whole entry, looked up): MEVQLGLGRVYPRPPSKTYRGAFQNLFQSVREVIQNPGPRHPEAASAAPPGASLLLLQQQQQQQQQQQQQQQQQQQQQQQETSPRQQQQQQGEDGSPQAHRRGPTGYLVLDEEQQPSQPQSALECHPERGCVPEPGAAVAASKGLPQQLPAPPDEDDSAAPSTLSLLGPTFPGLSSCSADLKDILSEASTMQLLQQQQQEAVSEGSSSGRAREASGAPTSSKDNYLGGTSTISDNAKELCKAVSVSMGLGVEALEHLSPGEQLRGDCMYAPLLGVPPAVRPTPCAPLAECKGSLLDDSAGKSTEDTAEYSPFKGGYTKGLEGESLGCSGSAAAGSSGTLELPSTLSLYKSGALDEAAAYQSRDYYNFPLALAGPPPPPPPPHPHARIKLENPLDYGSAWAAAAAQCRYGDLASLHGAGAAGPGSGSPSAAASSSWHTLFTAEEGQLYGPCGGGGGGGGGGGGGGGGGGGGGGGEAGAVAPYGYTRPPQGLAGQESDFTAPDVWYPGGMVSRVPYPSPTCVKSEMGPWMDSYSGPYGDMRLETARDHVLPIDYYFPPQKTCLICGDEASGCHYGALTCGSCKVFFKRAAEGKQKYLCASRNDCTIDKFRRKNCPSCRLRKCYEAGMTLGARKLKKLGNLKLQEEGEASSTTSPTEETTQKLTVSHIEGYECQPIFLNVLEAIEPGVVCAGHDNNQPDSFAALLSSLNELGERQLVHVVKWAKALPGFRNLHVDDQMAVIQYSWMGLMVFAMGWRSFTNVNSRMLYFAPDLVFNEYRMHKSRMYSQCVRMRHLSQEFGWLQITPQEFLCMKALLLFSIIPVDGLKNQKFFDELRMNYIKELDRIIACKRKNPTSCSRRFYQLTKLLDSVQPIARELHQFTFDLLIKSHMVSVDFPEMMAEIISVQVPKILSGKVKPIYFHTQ
# Estrogen receptor (Homo sapiens), sequence (P03372 whole entry, looked up): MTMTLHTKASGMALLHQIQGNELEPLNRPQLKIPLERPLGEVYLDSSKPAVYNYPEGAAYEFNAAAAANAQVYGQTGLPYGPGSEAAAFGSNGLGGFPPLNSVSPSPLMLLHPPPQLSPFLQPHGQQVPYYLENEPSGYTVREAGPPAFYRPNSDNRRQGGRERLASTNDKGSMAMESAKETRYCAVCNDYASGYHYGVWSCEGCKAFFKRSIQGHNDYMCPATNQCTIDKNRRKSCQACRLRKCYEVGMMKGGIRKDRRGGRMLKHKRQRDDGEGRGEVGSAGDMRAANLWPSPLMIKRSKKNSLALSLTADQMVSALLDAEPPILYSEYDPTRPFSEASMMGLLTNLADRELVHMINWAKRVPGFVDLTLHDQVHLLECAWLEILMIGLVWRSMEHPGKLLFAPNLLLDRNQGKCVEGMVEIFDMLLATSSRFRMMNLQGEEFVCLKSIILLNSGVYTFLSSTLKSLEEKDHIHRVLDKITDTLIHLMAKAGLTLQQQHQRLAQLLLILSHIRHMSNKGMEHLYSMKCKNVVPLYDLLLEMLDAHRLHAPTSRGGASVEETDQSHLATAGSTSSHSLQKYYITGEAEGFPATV
smiles,measurement,setting,value
CC/C=C\C/C=C\C/C=C\CCCCCCCC(=O)O,Potency,[1],inactive
same,Potency,[2],inactive
same,Potency,[3],inactive
same,outcome,[4],inactive
same,Potency,[5],inactive
same,Potency,[6],inactive
same,Potency,[7],inactive and 43.3 µM (active)
same,Potency,[8],inactive
same,Potency,[9],inactive
same,Potency,[10],inactive
same,Potency,[11],24.1 µM (active) and inactive
same,Potency,[12],inactive
same,Potency,[13],inactive
same,Potency,[14],inactive
same,Potency,[15],inactive
same,Potency,[16],inactive
CC1(C)O[C@@H]2C[C@H]3[C@@H]4C[C@H](F)C5=CC(=O)C=C[C@]5(C)[C@@]4(F)[C@@H](O)C[C@]3(C)[C@]2(C(=O)CO)O1,Potency,[1],inactive
same,Potency,[2],inactive
same,Potency,[3],inactive
same,outcome,[4],inactive
same,Potency,[5],inactive
same,Potency,[17],inactive
same,Potency,[6],inactive
same,Potency,[7],inactive
same,Potency,[10],inactive
same,Potency,[11],inactive
same,Potency,[12],inactive
same,Potency,[14],inactive
same,Potency,[15],inactive
same,Potency,[16],inactive
CC(=O)O[C@]1(C(C)=O)CC[C@H]2[C@@H]3C=C(C)C4=CC(=O)CC[C@]4(C)[C@H]3CC[C@@]21C,Potency,[1],inactive
same,Potency,[2],inactive
same,Potency,[3],inactive
same,Potency,[18],inactive
same,outcome,[4],inactive
same,Potency,[5],inactive
same,Potency,[6],inactive
same,Potency,[10],inactive
same,Potency,[11],inactive
same,Potency,[12],inactive
same,Potency,[14],inactive
same,Potency,[15],inactive
same,Potency,[16],inactive
NCCS(=O)(=O)O,Potency,[1],inactive
same,Potency,[2],inactive
same,Potency,[3],inactive
same,Potency,[18],inactive
same,outcome,[4],inactive
same,Potency,[5],inactive
same,Potency,[17],22.5 µM (active) and inactive
same,Potency,[6],inactive
same,Potency,[7],inactive
same,Potency,[8],inactive
same,Potency,[9],inactive
same,Potency,[10],25.3 µM (active) and inactive
same,Potency,[11],inactive
same,Potency,[12],inactive
same,Potency,[14],inactive
same,Potency,[15],inactive
same,Potency,[16],25.3 µM (active) and inactive
COc1cc([C@H]2Oc3cc([C@H]4Oc5cc(O)cc(O)c5C(=O)[C@@H]4O)ccc3O[C@@H]2CO)ccc1O,Potency,[1],inactive
same,Potency,[2],inactive
same,Potency,[3],inactive
same,Potency,[18],inactive
same,outcome,[4],inactive
same,Potency,[5],24.3 µM (active) and inactive
same,Potency,[17],27.2 µM (active) and inactive
same,Potency,[6],inactive
same,Potency,[7],19.3 µM (active)
same,Potency,[10],inactive
same,Potency,[11],inactive
same,Potency,[12],inactive
same,Potency,[16],inactive
CN(Cc1cnc2nc(N)nc(N)c2n1)c1ccc(C(=O)N[C@@H](CCC(=O)O)C(=O)O)cc1,Potency,[1],inactive
same,Potency,[19],inactive
same,Potency,[2],inactive
same,Potency,[3],inactive
same,Potency,[18],inactive
same,outcome,[4],inactive
same,Potency,[5],inactive
same,Potency,[17],inactive
same,Potency,[6],inactive
same,Potency,[7],inactive
same,Potency,[8],inactive
same,Potency,[9],inactive
same,Potency,[10],inactive
same,Potency,[11],172 nM (active) and 133 nM (active)
same,Potency,[20],inactive
same,Potency,[13],inactive
same,Potency,[14],inactive
same,Potency,[15],inactive
same,Potency,[16],inactive
O=[Se](O)O,Potency,[1],13.7 µM (active)
same,"viability change, negative = cytotoxic",[1],-4.23% [at 19 µM] (inactive)
same,"activity change, negative = inhibition",[2],-20.4% [at 19 µM] (inactive)
same,Potency,[18],inactive
same,outcome,[4],inactive
same,Potency,[5],inactive
same,Potency,[17],inactive
same,Potency,[6],inactive
same,Potency,[7],inactive
same,Potency,[8],inactive
same,Potency,[9],inactive
same,Potency,[10],8.64 µM (active)
same,"activity change, negative = cytotoxicity",[11],1.8% [at 19 µM] (inactive)
same,Potency,[12],inactive
same,Potency,[13],inactive
same,Potency,[14],inactive
same,Potency,[15],inactive
same,Potency,[16],38.6 µM (active)
same,"activity change, negative = cytotoxicity",[16],10.8% [at 19 µM] (inactive)
O=C(O)c1cc(=O)[nH]c(=O)[nH]1,Potency,[1],inactive
same,Potency,[2],inactive
same,Potency,[3],inactive
same,outcome,[4],inactive
same,Potency,[5],inactive
same,Potency,[6],inactive
same,Potency,[7],inactive and 13.3 µM (active)
same,Potency,[10],inactive
same,Potency,[11],inactive
same,Potency,[12],inactive
same,Potency,[13],inactive
same,Potency,[14],inactive
same,Potency,[15],inactive
same,Potency,[16],inactive
